The text below walks through data of PubChem BioAssay (NCI).

About 83,000 compounds went through this panel and 20% of them were active in at least one assay; those are over-represented in the sample as a whole.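 Assay: single dose, 48 h. Readout: percent growth (0 = no net growth; negative = cell death). Active: <10.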 A number with no mark means an inactive call. The source made the active and inactive calls.

For the experiment, the system named is DU-145 prostate. Briefly: NCI-60 one-dose screen, 48 h (100 = growth as untreated, 0 = no growth, -100 = all killed). The following applies: 10 µM unless noted.
For `COc1cc2[nH]c(C(=O)c3cc(OC)c(OC)c(OC)c3)c(N)c2cc1C#CC1CC1`, the growth is 28.9%.
For the compound `COc1cc2c(cc1OC)C(=O)/C(=C/c1cc(-c3ccc4c(c3)OCO4)n[nH]1)C2`, the growth was 1.19% (active).
To `NS(=O)(=O)c1ccc(CCNC(=O)/C=C/c2ccc(Cl)cc2)cc1` belongs 99.5%; to `C/C(=N/NC(N)=S)C(=O)O`, 102%; to `Cc1ccc(-c2ccc(Nc3ccccc3)nn2)cc1S(N)(=O)=O`, 85.2%.
For `CCC(c1ccc(OC)cc1)C(CC)c1ccc(O)c(CN2CCCCC2)c1` (stereo not drawn) the value was 86.6%; for `COc1cc(-c2cc(-c3nc4ccc(F)cc4[nH]3)[nH]n2)cc(OC)c1OC`, 35.5%.
In the case of `COc1cccc(NC(=O)c2sc3nc4c(cc3c2N)C(=O)CCC4)c1`, the growth was 11.8%.
On to `NC1(N)C=CC2=C(C=C1)C1(N)C3=C(C=CC(N)(N)C=C3)N2C2(N)C3=C(C=CC(N)(N)C=C3)N1C1=C2C=CC(N)(N)C=C1`, for which the growth was 97%.
For `COc1ccc(-c2nc3ccccn3c2-c2nc3ccc(Cl)cc3[nH]2)cc1` the value was 107%.
Take `O=c1c(CNc2ccc(S(=O)(=O)Nc3nccs3)cc2)coc2ccccc12`: the growth was 110%.
`CN1CCN(c2nc(-c3cccc4ccccc34)nc3sc4c(c23)CCCCCC4)CC1`: the growth is 102%.
For `COc1ccc2nc(-c3cc(-c4cc(OC)c(OC)c(OC)c4)n[nH]3)[nH]c2c1` the value was 11.8%.
Turning to `COc1cccc(-c2nn(-c3ccccc3)cc2-c2ccnc(NCCNS(=O)(=O)c3ccc(Cl)cc3)c2)c1`, the growth was 52.7%.
Consider `O=S(=O)(NCCNc1cc(-c2cn(-c3ccccc3)nc2-c2cccc(O)c2)ccn1)c1ccc(C(F)(F)F)cc1`, for which the growth was 71.8%.
In the case of `Cc1cc(C)c(NC(=O)c2sc3nc4c(cc3c2N)CCCC4)c(C)c1`, the growth is 70.3%.
For `C/C(=N\Nc1cc(C)c2ccccc2n1)c1ccccn1` the value was 18.3%.
Consider `C=C1C(=O)O[C@H]2[C@H]1CC/C(Cn1cc(-c3ccc(OC)cc3)nn1)=C\CC[C@@]1(C)O[C@@H]21`, for which the growth was -35% (active).
With `COC(=O)[C@]12CC[C@@H](C)[C@H](C)[C@@H]1C1=CC[C@@H]3[C@@]4(C)C[C@@H](OC(C)=O)[C@H](OC(C)=O)[C@@](C)(COC(C)=O)[C@@H]4[C@H](O)C[C@@]3(C)[C@]1(C)CC2`, the growth was 20.3%.
In the case of `COc1cccc(-c2nn(-c3ccccc3)cc2-c2ccnc(NCCCNS(=O)(=O)c3ccc(Cl)cc3)c2)c1`, the growth was 67.1%.
For `O=c1c(CNc2ccc(S(=O)(=O)Nc3ncccn3)cc2)coc2ccccc12`, the growth is 108%.
In the case of `COc1ccc(-c2cc(/C=C/C(=O)c3ccc(OC)c(OC)c3)[nH]n2)cc1`, the growth is 0.792% (active).
Regarding `C#Cc1cc2c(N)c(C(=O)c3cc(OC)c(OC)c(OC)c3)[nH]c2cc1OC`, the growth was 19%.
Take `O=S(=O)(NCCNc1cc(-c2cn(-c3ccccc3)nc2-c2cccc(O)c2)ccn1)c1ccc(F)cc1`: the growth is 55.3%.
With `c1ccc2[nH]c(-c3cc(-c4ccc5c(c4)OCO5)n[nH]3)nc2c1`, the growth was 69.1%.
For `COc1cccc(-c2nn(-c3ccccc3)cc2-c2ccnc(NCCCNS(=O)(=O)c3cccc(F)c3)c2)c1` the value was 53.6%; for `COc1cc(-c2cc(-c3nc4cc(Cl)c(Cl)cc4[nH]3)[nH]n2)cc(OC)c1OC`, 92.5%.
As for `Oc1cc(/C=C/c2nc(N3CCOCC3)c3cc(Cl)c(Cl)cc3n2)cc(O)c1O`, the growth is 104%.
For `Cc1cc(Nc2ccc(F)cc2)nc(N2CCN(c3ccnc4cc(Cl)ccc34)CC2)n1`, the growth was 35%.
To `COc1ccc(/C=C/C(=O)NCC(C)O)cc1` (stereo not drawn) belongs 103%.
With `COc1ccc(-c2cc(/C=C/C(=O)c3ccc(N)cc3)[nH]n2)cc1`, the growth is 11.9%.
To `CSc1ccc(N(C)c2nc(C)nc3c2CCC3)cc1` belongs 9.33% (active); to `OCCNc1nc(Nc2ccc(Cl)c(Cl)c2)nc2ccccc12`, 70.9%; to `COc1cc(-c2cc(-c3nc4ccccc4[nH]3)[nH]n2)cc(OC)c1OC`, 50.4%.
On to `O=C1CCN2C(=O)Nc3ccccc3C2C1` (stereo not drawn), for which the growth was 112%.
In the case of `Cc1[c-]onc1C.Cc1[c-]onc1C.[Ag].[Ag].[NH-]S(=O)(=O)c1ccc(N=Nc2cc(N=Nc3ccc(S([NH-])(=O)=O)cc3)c3c(NC(=O)C(Cl)Cl)cccc3c2OC(=O)C(Cl)Cl)cc1`, the growth was 70.5%.
For `Clc1ccc(Cn2cc(-c3nc4ccc(Br)nc4n3Cc3ccc(Cl)cc3)c3cccnc32)cc1` the value was 105%.
To `COC(=O)[C@]12CC[C@@H](C)[C@H](C)[C@@H]1C1=CC[C@@H]3[C@@]4(C)C[C@@H](OC(C)=O)[C@H](O)[C@@](C)(COC(C)=O)[C@@H]4[C@H](O)C[C@@]3(C)[C@]1(C)CC2` belongs -91.9% (active).
